Among the data in PubChem BioAssay (NCI) are growth values, retold here.

Some test systems named below: SR leukemia; OVCAR-8 ovarian; OVCAR-5 ovarian; OVCAR-4 ovarian; IGROV1 ovarian; OVCAR-3 ovarian; HS 578T breast; NCI/ADR-RES ovarian; T-47D breast; BT-549 breast; SW-620 colon; HCC-2998 colon; KM12 colon.
Holding throughout (assay): NCI-60 one-dose screen, 48 h (100 = growth as untreated, 0 = no growth, -100 = all killed)
The next test concerns RPMI-8226 leukemia. The following applies: 10 µM unless noted.
The test system of the next test is SK-OV-3 ovarian. The note with it: 10 µM unless noted.
The subject of a further test is MDA-MB-435 melanoma. The note with it: 10 µM unless noted.
The test system of a further test is MCF7 breast. The note with it: 10 µM unless noted.
In a further test the test system is HCT-116 colon. The following applies: 10 µM unless noted.

“And” between values parts separate entries of the source, which are not always exact repeats. Equal entries are not always repeated. The panel holds about 83,000 compounds, 20% with a hit somewhere; the sample as a whole holds those more often.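 Method: cells in 96-well plates; compound added at one concentration; 48 h incubation; percent growth measured; values under 10 scored active.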 The source made the active and inactive calls.

Regarding `CNC(=O)c1cc(Oc2ccc(CC(=O)Nc3cc(C(C)(C)C)nn3C)cc2)ccn1`, the growth was 82.7% (inactive) with SR leukemia (1 µM); 48.9% (inactive) with SR leukemia (30 µM); 72.5% (inactive) with OVCAR-8 ovarian (1 µM); 71.8% (inactive) with OVCAR-8 ovarian (10 µM); 70.6% (inactive) in the test on OVCAR-8 ovarian (30 µM); 104% (inactive) with OVCAR-5 ovarian (1 µM). Further, the growth in the test with OVCAR-5 ovarian (10 µM) was 116% (inactive); in the test on OVCAR-5 ovarian (30 µM), 98.9% (inactive); in the test on OVCAR-4 ovarian (1 µM) it was 58.7% (inactive); in the test with OVCAR-4 ovarian (10 µM) it was 44.7% (inactive); with OVCAR-4 ovarian (30 µM), 83.4% (inactive); in the test with IGROV1 ovarian (1 µM) it was 75.1% (inactive). In addition, the growth is 85.6% (inactive) in the test on IGROV1 ovarian (10 µM); 90.5% (inactive) in the test on IGROV1 ovarian (30 µM); 81.9% (inactive) with OVCAR-3 ovarian (1 µM); 69.6% (inactive) in the test with OVCAR-3 ovarian (10 µM); 109% (inactive) in the test on OVCAR-3 ovarian (30 µM); 81.4% (inactive) in the test with HS 578T breast (1 µM). The growth with HS 578T breast (10 µM) is 65.4% (inactive); in the test on HS 578T breast (30 µM), 83.5% (inactive); with NCI/ADR-RES ovarian (1 µM), 85.3% (inactive); in the test with NCI/ADR-RES ovarian (10 µM) it was 76% (inactive); in the test with NCI/ADR-RES ovarian (30 µM), 53.7% (inactive); with T-47D breast (1 µM), 57.4% (inactive). Also, the growth in the test on T-47D breast (10 µM) was 44.7% (inactive); in the test with T-47D breast (30 µM) it was 51.7% (inactive); in the test on BT-549 breast (1 µM) it was 72.6% (inactive); in the test on BT-549 breast (10 µM) it was 82.4% (inactive); in the test on BT-549 breast (30 µM), 81% (inactive); in the test on SW-620 colon (1 µM) it was 106% (inactive). Besides, the growth is 87.2% (inactive) in the test with SW-620 colon (10 µM); 97.8% (inactive) in the test with SW-620 colon (30 µM); 107% (inactive) with HCC-2998 colon (1 µM); 75.3% (inactive) in the test on HCC-2998 colon (10 µM); 101% (inactive) with HCC-2998 colon (30 µM); 88.4% (inactive) in the test with KM12 colon (1 µM). The values for the growth with KM12 colon (10 µM) and with KM12 colon (30 µM) were 58.5% (inactive) and 64.6% (inactive), respectively.

Consider `O=C1C2=C(C(=O)c3ccccc31)C(O)(S(=O)(=O)O)C(O)(S(=O)(=O)O)C1N=CC=CC21` (configuration not stated), for which the growth was 12.6% (inactive) and 61.2% (inactive) in the test on SR leukemia (10 µM unless noted); 22.9% (inactive) and 44.8% (inactive) in the test with RPMI-8226 leukemia; 24.3% (inactive) and 10.6% (inactive) in the test with OVCAR-8 ovarian (10 µM unless noted); 51.9% (inactive) in the test on OVCAR-5 ovarian (10 µM unless noted); 28.7% (inactive) and 24.3% (inactive) in the test on OVCAR-4 ovarian (10 µM unless noted); 44.8% (inactive) and 20.9% (inactive) in the test with SK-OV-3 ovarian. Moreover, the growth with IGROV1 ovarian (10 µM unless noted) was 33% (inactive) and -16.2% (active); in the test with OVCAR-3 ovarian (10 µM unless noted), 22.4% (inactive) and 3.66% (active); with HS 578T breast (10 µM unless noted), 13.3% (inactive); in the test with NCI/ADR-RES ovarian (10 µM unless noted) it was 11.3% (inactive); in the test with T-47D breast (10 µM unless noted), 39% (inactive) and -21.9% (active); in the test on BT-549 breast (10 µM unless noted), 39.6% (inactive) and 24.6% (inactive). Besides, the growth was 44.1% (inactive) and 39% (inactive) in the test on MDA-MB-435 melanoma; 32.5% (inactive) and 21.5% (inactive) with SW-620 colon (10 µM unless noted); 29.1% (inactive) and 24.9% (inactive) with MCF7 breast; 23.1% (inactive) and 8.66% (active) in the test with HCT-116 colon; 44.6% (inactive) and 28.3% (inactive) in the test on HCC-2998 colon (10 µM unless noted); 41.6% (inactive) and 32.6% (inactive) in the test with KM12 colon (10 µM unless noted).

Consider `O=C(CN1CCOCC1)N1CCOCC1`, for which the growth in the test with SR leukemia (10 µM unless noted) is 94.5% (inactive) and 97.8% (inactive); with RPMI-8226 leukemia it was 96.3% (inactive) and 106% (inactive); in the test on OVCAR-8 ovarian (10 µM unless noted), 109% (inactive) and 104% (inactive); in the test on OVCAR-5 ovarian (10 µM unless noted) it was 115% (inactive) and 91.5% (inactive); with OVCAR-4 ovarian (10 µM unless noted), 113% (inactive) and 114% (inactive); in the test on SK-OV-3 ovarian, 110% (inactive) and 96.3% (inactive). Moreover, the growth in the test with IGROV1 ovarian (10 µM unless noted) was 117% (inactive) and 115% (inactive); in the test with OVCAR-3 ovarian (10 µM unless noted), 115% (inactive) and 128% (inactive); in the test with HS 578T breast (10 µM unless noted), 111% (inactive) and 106% (inactive); with NCI/ADR-RES ovarian (10 µM unless noted), 107% (inactive) and 114% (inactive); in the test on T-47D breast (10 µM unless noted), 110% (inactive) and 101% (inactive); in the test on BT-549 breast (10 µM unless noted), 96.9% (inactive). The growth in the test with MDA-MB-435 melanoma was 116% (inactive) and 101% (inactive); in the test with SW-620 colon (10 µM unless noted) it was 105% (inactive) and 109% (inactive); in the test on MCF7 breast, 110% (inactive) and 105% (inactive); in the test with HCT-116 colon, 104% (inactive) and 107% (inactive); in the test on HCC-2998 colon (10 µM unless noted), 104% (inactive) and 105% (inactive); with KM12 colon (10 µM unless noted) it was 110% (inactive) and 106% (inactive).

Take `NS(=O)(=O)c1cc2c(cc1Cl)NC(C(Cl)Cl)NS2(=O)=O` (configuration not stated): the growth in the test on SR leukemia (10 µM unless noted) is 99.8% (inactive); in the test on RPMI-8226 leukemia it was 96.7% (inactive) and 100% (inactive); with OVCAR-8 ovarian (10 µM unless noted), 99.2% (inactive) and 95.3% (inactive); with OVCAR-5 ovarian (10 µM unless noted), 96.6% (inactive); in the test on OVCAR-4 ovarian (10 µM unless noted), 97.4% (inactive) and 114% (inactive); in the test on SK-OV-3 ovarian it was 106% (inactive) and 114% (inactive). In addition, the growth in the test on IGROV1 ovarian (10 µM unless noted) is 101% (inactive) and 109% (inactive); with OVCAR-3 ovarian (10 µM unless noted), 119% (inactive) and 126% (inactive); in the test with HS 578T breast (10 µM unless noted) it was 124% (inactive) and 128% (inactive); with NCI/ADR-RES ovarian (10 µM unless noted), 101% (inactive) and 108% (inactive); with T-47D breast (10 µM unless noted), 104% (inactive); in the test with BT-549 breast (10 µM unless noted), 70.5% (inactive) and 102% (inactive). Besides, the growth with MDA-MB-435 melanoma was 101% (inactive) and 104% (inactive); in the test on SW-620 colon (10 µM unless noted), 110% (inactive); with MCF7 breast it was 93.1% (inactive) and 110% (inactive); in the test with HCT-116 colon it was 101% (inactive) and 100% (inactive); in the test on HCC-2998 colon (10 µM unless noted), 111% (inactive); in the test on KM12 colon (10 µM unless noted), 111% (inactive).
